Screens (PubChem)
PAFAH2 FP inh = PAFAH2 (human) inhibition; recombinant PAFAH2, FP-rhodamine activity probe, fluorescence polarization; inhibition, % at 3.39 µM; Q99487; AID 492956; 0.99% of 340,000 active;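 active = inhibition above the mean over all tested compounds plus 3 SD, cut at about 30% in these data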;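 also: inhibitors block probe labeling of enzyme so polarization drops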
ATG4B inh = ATG4B (human) cysteine protease inhibition. ATG4B cleavage of LC3-PLA2, NBD-HPC fluorescence, 1 h. Q9Y4P1. AID 504462. 0.51% of 340,000 active. inhibition, % at 8.33 µM; in the data active = inhibition above about 40%
PAFAH1B3 inh = PAFAH1B3 (human) inhibition; recombinant PAFAH1B3, FP-rhodamine probe, fluorescence polarization; inhibition, % at 3.39 µM; Q15102; 0.28% of 340,000 active; AID 492972;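 active = inhibition above the screen-wide average of all tested compounds plus 3 SD, cut at about 25% in these data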
Target sequence (Q15102 whole entry, looked up): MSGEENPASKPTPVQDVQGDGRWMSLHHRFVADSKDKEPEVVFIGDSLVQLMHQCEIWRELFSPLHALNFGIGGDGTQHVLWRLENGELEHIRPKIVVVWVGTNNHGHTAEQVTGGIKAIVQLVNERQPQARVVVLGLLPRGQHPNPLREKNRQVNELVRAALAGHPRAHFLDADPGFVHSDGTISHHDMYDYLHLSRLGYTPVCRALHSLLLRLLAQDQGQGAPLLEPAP
pPAFAH FP inh = inhibitors of human plasma PAF acetylhydrolase (pPAFAH) | Q13093 | 1.5% of 330,000 active | inhibition, % at 3.39 µM | recombinant pPAFAH, FP-rhodamine probe fluorescence polarization;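 active = inhibition above the mean inhibition across the screen plus 3 SD, cut at about 25% in these data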;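 also: inhibitors block binding of the rhodamine activity-based probe so polarization drops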
Target sequence (Q13093 whole entry, looked up): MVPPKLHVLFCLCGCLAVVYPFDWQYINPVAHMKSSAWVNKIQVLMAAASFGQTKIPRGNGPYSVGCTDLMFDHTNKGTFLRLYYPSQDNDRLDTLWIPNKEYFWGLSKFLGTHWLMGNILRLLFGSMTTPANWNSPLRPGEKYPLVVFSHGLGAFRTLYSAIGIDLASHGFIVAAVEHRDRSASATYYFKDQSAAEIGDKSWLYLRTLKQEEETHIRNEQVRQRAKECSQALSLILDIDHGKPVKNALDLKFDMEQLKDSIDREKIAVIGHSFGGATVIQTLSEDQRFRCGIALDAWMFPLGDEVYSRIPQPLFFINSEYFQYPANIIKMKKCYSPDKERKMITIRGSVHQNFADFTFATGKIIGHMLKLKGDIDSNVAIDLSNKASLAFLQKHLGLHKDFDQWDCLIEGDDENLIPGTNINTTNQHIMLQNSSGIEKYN
DAGLB inh = diacylglycerol lipase beta (human) inhibition; Q8NCG7; HEK293T DAGLB membrane lysate, EnzChek fluorogenic substrate; inhibition, % at 5.17 µM; 0.059% of 340,000 active; in the data active = inhibition above about 34%
PAFAH1B2 inh = inhibitors of human PAFAH1B2; P68402; recombinant PAFAH1B2, FP-rhodamine activity probe, fluorescence polarization; inhibition, % at 3.39 µM; 1.2% of 340,000 active; AID 492953;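 active = inhibition above the mean of all tested compounds plus 3 SD, cut at about 24% in these data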
PAFAH1B3 confirm = PAFAH1B3 (human) inhibition, confirmed | shares compounds with PAFAH1B3 inh | recombinant PAFAH1B3, FP-Rh activity-based probe, fluorescence polarization | inhibition, % at 3.39 µM | 30% of 390 active | AID 493032;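 active = average inhibition over triplicate runs above the hit cutoff set in the earlier primary screen, cut at about 25% in these data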
Numbers stand for hits; n = inactive; x = not tested or not shown; ! = not active in a repeat. The list is not random: actives were taken first. Their share in the collection is about 3%.

SMILES | PAFAH2 FP inh | ATG4B inh | PAFAH1B3 inh | pPAFAH FP inh | DAGLB inh | PAFAH1B2 inh | PAFAH1B3 confirm
COc1cccc(C(=O)N(Cc2ccco2)c2c(N)n(Cc3ccccc3)c(=O)[nH]c2=O)c1 | n | n | n | n | n | n | x
CC(=O)Oc1ccccc1C1C[C@]2(C)CC(=O)NC2N1C(C)=O (stereo partly drawn) | n | n | n | n | n | n | x
COc1ccccc1-c1nnc2n1N=C(c1ccc(O)c(O)c1)CS2 | n | n | 30.3 | n | n | n | n
CCOc1cc(C(=O)N(C)CC(=O)Nc2cccc3ccccc23)ccc1OC | n | n | n | n | n | n | x
Cc1csc(NC(=O)c2c(-c3c(Cl)cccc3Cl)noc2C)n1 | n | n | n | n | n | n | x
O=C1Nc2ccc(Br)cc2C12NNc1ccccc1O2 (stereo not drawn) | n | n | 27.4 | 29.4 | n | n | n
COc1cc(OC)c2cc(C(=O)N/N=C/c3ccccc3O)[nH]c2c1 | n | n | 28.9 | n | n | n | n
Cc1cc2cc(CNC(=O)Nc3ccccc3)ccc2n1C | n | n | 30.2 | n | n | n | n
CC(=O)N(C1=C(N2CCOCC2)C(=O)c2ccccc2C1=O)c1ccc(C(=O)O)cc1 | n | n | 25.8 | n | n | n | n
COc1cc(CN2CC(=O)N(c3ccccc3Cl)C2=S)cc(OC)c1OC | n | n | n | n | n | n | x
CCCCCCC(=O)Nc1nc(C)c(-c2csc(Nc3ccc(Cl)cc3)n2)s1 | n | n | 28.0 | n | n | n | n
CC(C)(OC(=O)c1ccc(C#N)cc1)c1cc2ccccc2c(=O)o1 | n | n | n | n | n | n | x
O=Nc1c(O)c2ccccc2c2ccccc12 | n | n | 93.9 | n | n | n | 66.3
CC(NS(=O)(=O)c1ccc(N)cc1)C1CC2CCC1C2 (stereo not drawn) | n | n | n | n | n | n | x
COc1ccc(S(=O)(=O)N2CCN(C(=O)CCCN3C(=O)NC4(CCCC4)C3=O)CC2)cc1 | n | n | n | x | n | n | x
O=c1c(O[C@@H]2O[C@H](CO)C(O)C2O)c(-c2ccc(O)c(O)c2)oc2cc(O)cc(O)c12 (stereo partly drawn) | n | n | 25.5 | n | n | n | n
COc1cc2sc3cc(NCCCN4CCOCC4)ccc3c(=O)c2cc1OC | n | n | 27.7 | n | n | n | n
NC(=O)C1CCCN(S(=O)(=O)c2ccc3ccccc3c2)C1 (stereo not drawn) | n | n | n | n | n | n | x
O=C(Nc1ccc(F)c(Cl)c1)Nc1csc2ccccc12 | n | n | 30.4 | n | n | n | n
C[C@H]1CN([C@@H](C)CO)C(=O)c2cc(Br)cnc2O[C@@H]1CN(C)C(=O)c1ccncc1 | x | x | x | x | n | x | x
CSc1ccccc1C(=O)N1CCc2ccc(NC(=O)c3ccccn3)cc2C1 | x | x | x | x | n | x | x
C[C@H]1CCC[C@]2(O[C@H](CCO)C[C@@H](O)[C@@H]2O)O1 | n | n | n | n | n | n | x
S=C(Nc1ccc2nsnc2c1)NC1CCCCC1 | n | n | 56.2 | n | n | n | n
CSc1ccc(/C=N/Nc2cccc(C(=O)O)c2)cc1 | n | n | 32.7 | x | n | n | 25.8
CC(C)(C)[C@@H]1COC(=O)[C@H](Cc2ccc(F)cc2)CC/C=C\C[C@@H](CC(=O)N(CCO)Cc2ccccc2)C(=O)N1 | n | n | n | n | n | n | x
SMILES | PAFAH2 FP inh | ATG4B inh | PAFAH1B3 inh | pPAFAH FP inh | DAGLB inh | PAFAH1B2 inh | PAFAH1B3 confirm
COc1ccc2nc(N3CCCCC3)c(C#N)cc2c1 | n | n | n | n | n | n | x
O=C1c2ccccc2S(=O)(=O)N1CCCN1C(=O)c2ccccc2S1(=O)=O | n | n | 29.7 | x | n | n | n
O=C(N/N=C/c1cc(Br)ccc1OC(=O)c1ccc(Br)cc1)c1ccncc1 | n | n | 25.7 | n | n | n | n
O=c1oc2cc(O)ccc2cc1-c1nc2c(s1)CCc1ccccc1-2 | n | n | 33.4 | n | n | n | n
CC(=O)N(C)C1=C(N2CCOCC2)C(=O)c2ccccc2C1=O | n | n | 30.6 | n | n | n | n
O=C(O/C(=C/c1ccccc1)C(F)(F)F)c1ccccc1 | n | n | n | x | n | n | x
CCc1ncc(C(O)c2ccc(Cl)cc2)n1Cc1ccccc1 (stereo not drawn) | x | x | x | x | n | x | x
C=CCN(CC=C)C(=S)Nc1ccc2nsnc2c1 | n | n | 59.2 | n | n | n | n
CCc1nnc(N/N=C/c2cc(Br)c(O)cc2O)n1N | n | n | 25.6 | n | n | n | n
Cc1ccc(S(=O)(=O)N(CC(=O)Nc2ccc(Cl)c([N+](=O)[O-])c2)C2CCCCC2)cc1 | n | n | n | n | n | n | x
COc1ccc2nc(NNC(=O)c3cc(=O)c4ccccc4o3)sc2c1 | n | n | 28.8 | n | n | n | n
CCc1ccc(NC(=O)CSc2nc(=O)n(CCN(C)C)c3c2CCCC3)cc1 | n | n | n | n | n | n | x
NC(=O)c1cc([N+](=O)[O-])ccc1NCc1ccc(N)cc1 | n | n | n | n | n | n | x
COCCNC(=S)Nc1ccc2nsnc2c1 | n | n | 69.1 | n | n | n | n
Cn1cc([N+](=O)[O-])c(C(=O)NCc2cc3cc(Cl)ccc3[nH]2)n1 | n | n | n | n | n | n | x
CCC(C)(C)NC(=O)C(c1ccc(F)cc1)N(Cc1cccs1)C(=O)c1cnccn1 (stereo not drawn) | n | n | n | n | n | n | x
CCn1ncc(CN2CCN(Cc3cccc(OC)c3)C(CCO)C2)c1C (stereo not drawn) | n | n | n | n | n | n | x
COc1ccc(CNS(=O)(=O)c2ccc(-c3ccc(=O)[nH]n3)s2)cc1OC | n | n | n | n | n | n | x
O=C(O)c1cccc(NC2=C(n3nnc4ccccc43)C(=O)c3ccccc3C2=O)c1 | n | n | 29.3 | n | n | n | n
O=C(Cn1ncc(Cl)c(Cl)c1=O)NC1CCCCC1 | n | n | 28.9 | n | n | n | n
COc1cc(/C=C/C(=O)CC(=O)/C=C/c2ccc(O)c(OC)c2)ccc1O | n | 49.3 | 25.9 | n | n | n | n
C[C@@H]1O[C@@H](Oc2c(-c3ccc(O)c(O)c3)oc3cc(O)cc(O)c3c2=O)[C@H](O)[C@H](O)[C@H]1O | n | n | 26.8! | n | n | n | n
O=C1C(=NO)CCc2ccccc21 | n | n | 37.4 | x | n | n | n
CCNCC(=O)N1c2ccccc2CCc2ccc(NC(=O)OC(C)C)cc21 | n | n | 30.8 | n | n | n | n
O=C1C(c2ccccc2)=[N+]([O-])c2ccccc21 | n | n | 28.0 | n | n | n | n
CC1=C(C(=O)N(C)C)CC(CC(=O)NCCN2CCOCC2)C(=O)N1Cc1ccc(F)cc1 (stereo not drawn) | x | x | x | x | n | x | x
Cc1ccc(S(=O)(=O)N2CCN(CC(=O)Nc3ccnn3C3CCCC3)CC2)cc1 | n | n | n | n | n | n | x
